Source: PubChem BioAssay (NCATS)
Records with an inconclusive call do not appear. The source made the active and inactive calls. Calls come from the whole dose curve; as a rule, active = well fitted inhibition curve with a large enough effect; inconclusive = small, poorly fitted or top-dose-only effect; inactive = flat fitted curve, though single readings scatter.

How the values were obtained:
Test in all cases: qHTS profiling for inhibitors of Plasmodium falciparum proliferation (AID 504749); note: nearly all actives have a fitted effect of over 60% in size
Conditions in all cases: P. falciparum in erythrocytes, SYBR Green DNA, 72 h; series mostly up to 28.7 µM
AA1029 = system: AA1029
In short: (§1)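 SYBR Green fluorescence of parasite DNA, read after lysis and overnight dark incubation, measured growth over 72 h in erythrocyte culture at 0.3% parasitemia and 2.5% hematocrit. Data normalised to DMSO and 0.29 uM artemisinin, with plate-drift correction.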

AS120 = system: AS120
In short: as §1

ATS189 = system: ATS189
In short: as §1

ATS95 = system: ATS95
In short: as §1

C2A = system: C2A
In short: as §1

CP185 = system: CP185
In short: as §1

CP191 = system: CP191
In short: as §1

CP192 = system: CP192
In short: as §1

CP194 = system: CP194
In short: as §1

CP201 = system: CP201
In short: as §1

CP203 = system: CP203
In short: as §1

CP211 = system: CP211
In short: as §1

CP215 = system: CP215
In short: as §1

CP217 = system: CP217
In short: as §1

CP237 = system: CP237
In short: as §1

CP238 = system: CP238
In short: as §1

CP247 = system: CP247
In short: as §1

CP250 = system: CP250
In short: as §1

CP252 = system: CP252
In short: as §1

CP256 = system: CP256
In short: as §1

Measured: Potency
Potency is the fitted concentration of half-maximal effect.

C=C1C(CCl)(CCl)C2(Cl)C(Cl)C(Cl)C1(Cl)C2(Cl)Cl (stereo not given)
active: AA1029 3.16 µM | AS120 2 µM | ATS189 3.16 µM | ATS95 3.16 µM | C2A 3.16 µM | CP185 3.16 µM | CP191 3.16 µM | CP192 5.36 µM | CP194 6.75 µM | CP201 13.5 µM | CP203 3.79 µM | CP211 12 µM | CP215 3.79 µM | CP217 3.16 µM | CP237 3.16 µM | CP238 3.16 µM | CP247 3.16 µM | CP250 1.12 µM | CP252 3.16 µM | CP256 3.55 µM

CCCCCCCCCCCCCC(=O)OCC(COP(=O)([O-])OCC[N+](C)(C)C)OC(=O)CCCCCCCCCCCCC (stereo not given)
inactive: all assays above

OCl
inactive: all assays above

CO[C@H]1C[C@@H]2CC[C@@H](C)[C@@](O)(O2)C(=O)C(=O)N2CCCC[C@H]2C(=O)O[C@H]([C@H](C)C[C@@H]2CC[C@@H](OC(=O)C(C)(CO)CO)[C@H](OC)C2)CC(=O)[C@H](C)/C=C(\C)[C@@H](O)[C@@H](OC)C(=O)[C@H](C)C[C@H](C)/C=C/C=C/C=C/1C
inactive: all assays above

CCOC(=O)[C@@H](N)CS
inactive: all assays above

O=C(/C=C/c1cccc(F)c1)NC1CC1
inactive: all assays above

CC(C)[C@H](N)C(=O)OCC(CO)OCn1cnc2c(=O)[nH]c(N)nc21 (stereo not given in full)
inactive: all assays above

O=C1c2ccccc2CN2C(=O)c3ccccc3CN12
inactive: all assays above

CN(C)c1ccc(C(=C2C=CC(=[N+](C)C)C=C2)c2c(O)c(S(=O)(=O)[O-])cc3cc(S(=O)(=O)O)ccc23)cc1
inactive: all assays above

CO/N=C(/C(=O)N[C@@H]1C(=O)N2C(C(=O)O)=C(COC(N)=O)CS[C@H]12)c1ccco1
inactive: all assays above

CC(C)CCC[C@@H](C)[C@H]1CC[C@H]2[C@@H]3CC[C@@H]4C[C@H](O)CC[C@]4(C)[C@H]3CC[C@]12C
inactive: all assays above

O=C1c2ccccc2C(=O)C1c1ccc(F)cc1
inactive: all assays above

O=C(O)[C@H]1CN(C/C=C/P(=O)(O)O)CCN1
inactive: all assays above

C(=C\c1ccncc1)/c1ccccc1
inactive: all assays above

CCCC(=O)O
inactive: all assays above

O=C(CCCCCCCCCCCCC1CCCC1)Nc1ccc(S(=O)(=O)c2ccc(NC(=O)CCCCCCCCCCCCC3CCCC3)cc2)cc1
inactive: all assays above

COc1ccc2c(c1)OC(C)(C)C(c1ccccc1)C2c1ccc(OCCN2CCCC2)cc1 (stereo not given)
active: AA1029 3.55 µM | AS120 3.16 µM | ATS189 3.55 µM | ATS95 5.01 µM | C2A 4.47 µM | CP185 3.98 µM | CP191 2.51 µM | CP192 10.7 µM | CP194 6.75 µM | CP201 5.36 µM | CP203 12 µM | CP211 10.7 µM | CP215 9.53 µM | CP217 3.16 µM | CP237 3.98 µM | CP238 11.2 µM | CP247 2.51 µM | CP250 4.47 µM | CP252 3.98 µM | CP256 4.47 µM

N[C@H](CC(=O)O)C(=O)O
inactive: all assays above

C=CC[C@@H]1/C=C(\C)C[C@H](C)C[C@H](OC)[C@H]2O[C@@](O)(C(=O)C(=O)N3CCCC[C@H]3C(=O)O[C@H](/C(C)=C/[C@@H]3CC[C@@H](O)[C@H](OC)C3)[C@H](C)[C@@H](O)CC1=O)[C@H](C)C[C@@H]2OC
active: AA1029 2 µM | AS120 1.41 µM | ATS189 1 µM | ATS95 2.24 µM | C2A 0.251 µM | CP185 0.891 µM | CP191 1.26 µM | CP192 3.79 µM | CP194 4.26 µM | CP201 5.36 µM | CP203 4.78 µM | CP211 4.78 µM | CP215 3.79 µM | CP217 3.16 µM | CP237 0.708 µM | CP238 1.12 µM | CP247 1.41 µM | CP250 0.891 µM | CP252 1 µM | CP256 0.708 µM

CCOC(=O)c1cc(-c2ccccc2)nc2ccc(C)cc12
inactive: all assays above

NC(=O)[C@@H]1CCCN1C(=O)[C@H](Cc1cnc[nH]1)NC(=O)[C@@H]1CCC(=O)N1
inactive: all assays above
